According to the supplement of paper PMC3334620:
The full ranking holds about 33,000 sequences; the median of “E-score (-0.5 to 0.5)” is about -8e-05, and the highest 2% start at about 0.23. What follows is part of a selection rich in the highest values, with near analogues and random picks from the rest.

These sequences were tested against T1, Nrg2 (UniProt P38082) (assay: PBM E-score (8-mer binding enrichment) (E-score (-0.5 to 0.5)); higher = stronger / more preferred TF binding). Conditions: protein concentration: 100 nM; construct: GST-full length.
T1 sequence: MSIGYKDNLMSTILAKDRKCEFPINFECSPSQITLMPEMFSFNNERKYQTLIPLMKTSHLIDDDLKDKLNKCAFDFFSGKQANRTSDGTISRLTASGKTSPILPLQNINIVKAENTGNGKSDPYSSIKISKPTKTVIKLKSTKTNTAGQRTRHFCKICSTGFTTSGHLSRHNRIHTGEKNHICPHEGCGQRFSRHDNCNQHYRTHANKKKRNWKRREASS
Procedure, shortened: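 PURExpress in vitro transcription/translation supplied GST-tagged yeast transcription factors, either full-length or DNA-binding domain. Applied at about 100-200 nM to universal all-10-mer Agilent arrays double-stranded by primer extension, the bound protein was detected with fluorescent anti-GST. E-scores, modified Wilcoxon-Mann-Whitney statistics, were given by the Universal PBM Analysis Suite to ungapped eight-base words pooled with their reverse complements after masliner normalisation.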

Row | Sequence | PBM E-score
1 | ACGACCAA | -0.12
2 | CGCTTGAA | 0.263
3 | TAAATAGA | -0.125
4 | CGCCAAAA | 0.119
5 | TAGTAAGA | 0.107
6 | ACGCGGTA | -0.152
7 | CTATTTCC | 0.255
8 | AACAGGCC | -0.202
9 | AACGATGA | 0.0545
10 | TGCCCGCA | 0.148
11 | AATCGAAG | 0.264
12 | GAGTCTCC | -0.178
13 | CTTCTCTA | -0.137
14 | AGACATTC | -0.0988
15 | ACAGCGGG | -0.0296
16 | GGTTGCAA | 0.111
17 | AGATCTAC | 0.00881
18 | CATGGCCC | -0.066
19 | ACCTGGAA | 0.203
20 | GCCTGAAA | 0.115
21 | CCCTGAGG | 0.236
22 | TATTTCCA | 0.0167

Row | Sequence | PBM E-score
23 | GGGGACCA | 0.0565
24 | CCCCTAGA | 0.117
25 | CCTGTATA | 0.0265
26 | CAGGGTAC | 0.235
27 | GCATGATA | 0.0399
28 | ACGAATAG | 0.0297
29 | GGATATTA | 0.147
30 | GCTGCACC | -0.0621
31 | CCCGCCAC | 0.269
32 | ATATCGAT | 0.213
33 | CTGCGCTC | -0.146
34 | ATCTCATC | 0.0993
35 | AGAGTTGA | -0.073
36 | CCCAGCAA | 0.0725
37 | CACCGCGC | -0.0311
38 | ATTACAGA | 0.0258
39 | GAACAATA | 0.277
40 | GCCCACCC | 0.184
41 | AGACGTCA | -0.0442
42 | AAATCCAC | 0.082
43 | GACAAGAC | 0.154
44 | CAACAAAC | 0.0713

Row | Sequence | PBM E-score
45 | TTATTCAA | 0.029
46 | AGCGCGAC | 0.12
47 | AAAACGCG | 0.285
48 | CTGGTGGC | 0.00474
49 | AATGGCAG | 0.0917
50 | TATCGAAA | 0.255
51 | AGCCCCAT | -0.0124
52 | ATTAGTTA | 0.268
53 | CGTCGGTC | 0.00408
54 | CTCCCTTA | -0.202
55 | CTTTGGAA | -0.152
56 | CGAGGGTA | 0.0487
57 | CGATATAC | 0.113
58 | GGCGAGCC | -0.0861
59 | ACTAACGA | 0.00448
60 | ATCGCGCA | -0.004
61 | AGCGTTAC | -0.146
62 | ATAATATA | 0.268
63 | ATTATGCC | 0.115
64 | CATCGAAA | 0.0505
65 | CGTTGCAA | 0.0314
66 | AATCGCAC | -0.165

Row | Sequence | PBM E-score
67 | AACATAAG | 0.246
68 | GTTTACGA | -0.00773
69 | AGTATGAT | 0.223
70 | ATGATGGG | 0.0257
71 | AATAAGAG | 0.115
72 | ACCCTTGG | 0.198
73 | GCGGATAC | 0.0466
74 | TGTTATAA | 0.163
75 | GTTGATGA | 0.0639
76 | AGGCATCC | -0.161
77 | AAAATGGA | 0.308
78 | GGGAGAAC | -0.189
79 | CGCGCAGA | 0.232
80 | TGGGCCCA | 0.306
81 | GTGATGAA | 0.0611
82 | CTTAACAA | 0.107
83 | CGGCAGAA | 0.154
84 | ATTCGTTC | 0.28
85 | ACGCCCCA | 0.179
86 | ATCATTTA | 0.0968
87 | AGGGCCCA | 0.359
